The text below walks through data of PubChem BioAssay AID2284345 (EPA ToxCast).

Results filed as inconclusive are left out. The source made the active and inactive calls. The calls were made as follows: active = hit-call score of the fitted dose curve at least 0.9, where 1 is the maximum; inconclusive = response in the unintended direction; inactive = score below 0.9.

In the assay the test system is zebrafish Glucocorticoid Receptor (GR), gene 553740. The assay can be described thus: ATG_zfGR_EcoTox2: Attagene TRANS-FACTORIAL EcoTox-2 HepG2 Assay for zebrafish Glucocorticoid Receptor (GR). The method, then:
ATG_EcoTox2 is a cell-based, multiplexed assay created by modifying the existing Attagene TRANS-FACTORIAL system to include a panel of nuclear receptors from some or all the following species: human (Homo sapiens), african clawed frog (Xenopus laevis), rainbow trout (Oncorhynchus mykiss), japanese medaka (Oryzias latipes), and zebrafish (Danio rerio). The ECOTOX2-FACTORIAL format uses HepG2, a human liver cell line, with measurements taken at 24 hours after chemical dosing in a 24-well plate. ATG_zfGR_EcoTox2 is one of 29 assay components calculated in the ATG_EcoTox2 assay. It is designed to make measurements of mRNA induction, a form of inducible reporter, as detected with fluorescence intensity signals by Reverse transcription polymerase chain reaction (RT-PCR) and Capillary electrophoresis technology.The assay endpoint ATG_zfGR_EcoTox2 was analyzed in the positive analysis fitting direction relative to DMSO as the negative control and baseline of activity. Using a type of inducible reporter, measures of mRNA for gain-of-signal activity can be used to understand the reporter gene at the transcription factor-level as they relate to the gene for glucocorticoid receptor. Furthermore, this assay endpoint can be referred to as a primary readout, because this assay has produced multiple assay endpoints where this one serves a reporter gene function. […]

`O=S(=O)(O)C(F)(F)C(F)(F)C(F)(F)C(F)(F)C(F)(F)C(F)(F)F`: the outcome was inactive.

As to `O=P(Oc1ccccc1)(Oc1ccccc1)Oc1ccccc1`, the result was inactive.
